Shown are actives, neighbours in structure and some others; about 4.4% of the full set was active somewhere.
TIM10 inh – growth inhibitors of isogenic TIM10 control yeast, primary screen, counter-screen for tim10-1 yeast inhibitor project, luminescence, uHTS; S. cerevisiae TIM10 strain growth, BacTiter-Glo luminescence, 24 h; inhibition, % at 10 µM; 330,000 compounds, 1.4% hits;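 active = inhibition of 40% or more at the single tested concentration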;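 also: wild-type TIM10 isogenic control strain grown at permissive 25 °C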
tim23-1 inh – growth inhibitors of tim23-1 mutant yeast, primary screen, luminescence, uHTS | S. cerevisiae tim23-1 growth, BacTiter-Glo luminescence, 24 h | inhibition, % at 20 µM | 330,000 compounds, 1.3% hits | AID 463212, 2010;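 active = growth inhibition of the mutant yeast at or above 50%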;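 also: temperature-sensitive mutant grown at 25 °C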
tim10-1 inh – growth inhibitors of tim10-1 mutant yeast, primary screen, luminescence, uHTS | S. cerevisiae tim10-1 ts strain growth, BacTiter-Glo, 24 h | inhibition, % at 20 µM | 330,000 compounds, 2.2% hits | AID 463190, 2010;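 active = inhibition of at least 40%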;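 also: mutant grown at 25 °C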
SKKanGAS inh – S. pyogenes SKKanGAS growth inhibitors in kanamycin, primary screen, streptokinase expression inhibitor project, SKKanGAS strain, BacTiter-Glo luminescence | 6 h | inhibition, % at 7.5 µM | 300,000 compounds, 1.3% hits;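 active = mean replicate score, as percent of positive control median, at least 50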;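 also: strain carries kanamycin resistance gene driven by streptokinase promoter and grows in 40 µg/ml kanamycin; loss of luminescence reflects streptokinase promoter inhibition or plain growth inhibition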
PfHsp90 set2 – growth inhibition of PfHsp90-expressing yeast, primary screen, antimalarial PfHsp90 inhibitor project, S. cerevisiae, BacTiter-Glo luminescence, single point, set 2; BacTiter-Glo ATP, 48 h; yeast lacking PDR1 and PDR3 efflux regulators; inhibition, % at 9.4 µM; 310,000 compounds, 0.32% hits; AID 504621, 2011;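 active = every replicate shows inhibition above about 80%, whatever the replicate mean, limit read from the data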
Of the large screens only hits and unclear results are named; the others gave an inactive call.

COc1cccc(OC)c1C(=O)Nc1cc(C)nn1-c1nc2ccccc2[nH]1	SKKanGAS inh 51.5
CN(c1ccccc1)c1ccc(/C=C/[N+](=O)[O-])cc1	PfHsp90 set2 106 (no result: TIM10 inh, tim23-1 inh, tim10-1 inh)
COc1ccccc1NS(=O)(=O)c1cccc(NC(=O)c2cncc(Br)c2)c1	none (no result: SKKanGAS inh, PfHsp90 set2)
CCOC(=O)Cn1cc(/C=C/[N+](=O)[O-])c2ccccc21	none
NS(=O)(=O)c1ccc(NC(=O)CSc2nnc3n2CCCCC3)cc1	none (no result: SKKanGAS inh, PfHsp90 set2)
COc1cccc(C(=O)NCCS(=O)(=O)NCCCc2ccccc2)c1	none
CN(c1ccccc1)c1nc(N2CCCC2)nc(-n2ccnc2)n1	SKKanGAS inh 52.3
O=S(=O)(/C=C/c1ccccc1)NC1CCCCCC1	PfHsp90 set2 99.3
Cc1ccc(-c2cc3nc(-c4ccc(Br)cc4)cc(N)n3n2)cc1	SKKanGAS inh 74.7
COc1cccc(-c2nc(N3CCCCC3C)c3ccccc3n2)c1O (centres undefined)	SKKanGAS inh 75.7
C[C@H](CO)N1C[C@H](C)[C@@H](CN(C)C(=O)Nc2ccc(C(F)(F)F)cc2)Oc2ccc(NC(=O)Cn3cnnn3)cc2C1=O	none (no result: SKKanGAS inh)
Cc1ccc(/C=N/n2c(-c3cccs3)n[nH]c2=S)cc1	none
COc1cc(N2C(=O)C=CC2=O)c(OC)cc1Cl	PfHsp90 set2 109
O=C(C1=C(O)C(=O)N(c2ccccc2)C1c1ccc([N+](=O)[O-])cc1)c1cccs1 (centres undefined)	SKKanGAS inh 59
Cn1cccc1C1CCCN1CC(=O)Nc1ccc(F)c(F)c1F (centres undefined)	none (no result: SKKanGAS inh)
COCCCNC(=O)c1c(N)n(/N=C/c2cccnc2)c2nc3ccccc3nc12	none
Oc1ccc(Br)cc1/C=N/Nc1ncc(-c2ccccc2)cn1	SKKanGAS inh 83
CC(=O)Nc1ccc2c(c1)C(=O)c1ccc(Cl)cc1-2	none (no result: TIM10 inh, tim23-1 inh, tim10-1 inh, SKKanGAS inh)
Cc1c(Cl)cccc1-c1ccc(CNCc2ccccn2)o1	SKKanGAS inh 83
CC1CCN(c2ccccc2NC(=O)c2ccc(Br)o2)CC1	SKKanGAS inh 88
O=C(NCC1CCCO1)c1cc([N+](=O)[O-])ccc1N1CCC(Cc2ccccc2)CC1 (centres undefined)	PfHsp90 set2 97.5 (no result: SKKanGAS inh)
CCCCN(C)C(=O)c1nc2ccccn2c1CN1CCC[C@H]1CO	none
CCOc1ccc(C(=O)Nc2sc3c(c2C(=O)OC)CC(C)(C)NC3(C)C)cc1	none
Cc1ccc(NS(=O)(=O)c2ccc(NC(=O)c3ccccc3C(=O)O)cc2)c(C)c1	none
C/C(=N/NC(=O)c1cccs1)c1c(C)[nH]n(-c2nc3ccccc3s2)c1=O	SKKanGAS inh 55
CCCCCOc1ccc(C2C(C(=O)c3ccc(C)o3)=C(O)C(=O)N2c2cc(C)on2)cc1 (centres undefined)	SKKanGAS inh 81
CC(C)C(C(=O)Nc1nccs1)c1ccc(Cl)cc1 (centres undefined)	SKKanGAS inh 60.3
O=C(c1ccc(S(=O)(=O)NCc2ccco2)cc1)N1CCN(Cc2ccc3c(c2)OCO3)CC1	none
CC(=O)OCCc1[nH]c2ccccc2c1C	none
CN1CCN(C(c2ccc(F)cc2)c2ccc3cccnc3c2O)CC1 (centres undefined)	none (no result: TIM10 inh, tim23-1 inh, tim10-1 inh, SKKanGAS inh)
CCN(CC(=O)Nc1c(F)cccc1F)C(=O)c1ccc2c(c1)OCCO2	none
Cc1cc2nc3c(nc2cc1C)C1(C(=O)N(C)C)CCC3(C)C1(C)C (centres undefined)	none
OC(Cn1cncn1)(c1ccccc1)c1ccccc1	PfHsp90 set2 92
CC(=O)OCC(=O)C12OC(C)(C)OC1CC1C3CC=C4CC(O)CCC4(C)C3CCC12C (centres undefined)	none (no result: TIM10 inh, tim23-1 inh, tim10-1 inh, SKKanGAS inh)
S=c1[nH]nc(C2CCCCC2)n1/N=C/c1c(Cl)cccc1Cl	SKKanGAS inh 52
O=C(COc1ccccc1Cl)Nc1cccc(S(=O)(=O)NC2=NCCCCC2)c1	none (no result: PfHsp90 set2)
COc1cc([N+](=O)[O-])cc(/C=N/NC(=O)C(C)Nc2cccc(C)c2)c1O (centres undefined)	SKKanGAS inh 58.6
CCN(CC(=O)N1CCCC1)S(=O)(=O)c1cc(C)ccc1OC	none
CCCn1c(=O)n(C)c(=O)c2c(SCC(=O)Nc3cc(C)on3)nc(C(C)(C)C)nc21	none (no result: SKKanGAS inh)
COc1ccc(CCN2C(=O)c3[nH]nc(-c4ccccc4O)c3C2c2cccc(Cl)c2)cc1 (centres undefined)	SKKanGAS inh 71
CN(C)/C=C1\SC(=S)N(c2ccc(Br)cc2)C1=O	SKKanGAS inh 54.2
CCN(Cc1nc(-c2ccc(OC)c(OC)c2)no1)C(=O)c1ccc2c(c1)OCO2	none
O=C(Nc1ccccc1C(=O)NC1CC1)c1ccccc1	none (no result: SKKanGAS inh)
CC(C)N1CCN(C(=O)c2ccc(OC3CCN(CCc4ccccc4)CC3)cc2)CC1	none
COc1c(Br)cc(Br)cc1/C=N/NC(=O)c1cccnc1	none
Cc1cccc(N2C(=O)C=CC2=O)c1	PfHsp90 set2 116.9 (no result: TIM10 inh, tim23-1 inh, tim10-1 inh, SKKanGAS inh)
CNc1c2cccc(C)c2nc2c(C(=O)NCCN(C)C)cccc12	none (no result: TIM10 inh, tim23-1 inh, tim10-1 inh, SKKanGAS inh)
CN(c1cccc(Cl)c1)S(=O)(=O)c1cccc(C(=O)Nc2nc3ccccc3[nH]2)c1	SKKanGAS inh 89.6
FC(F)Oc1ccc(NC(=S)NCc2ccccc2)cc1	none
CCc1ccc(N=C2NC(=O)/C(=C/c3cc(OC)c(O)c(OC)c3)S2)cc1	SKKanGAS inh 59
CCC(=O)NC(c1cccs1)c1ccc2cccnc2c1O (centres undefined)	PfHsp90 set2 114.0
CCN(c1ccccc1)S(=O)(=O)c1ccc(Cl)c(C(=O)NCc2ccco2)c1	none (no result: SKKanGAS inh)
Oc1c(C=Nc2cccc3cccnc23)sc2ccccc12	SKKanGAS inh 94.5 (no result: PfHsp90 set2)
COCCn1c(SCC(=O)Nc2ccc(F)cc2)nc2c([nH]c3ccccc32)c1=O	SKKanGAS inh 50.8
COc1ccccc1CN1CC(C(=O)NCc2ncccc2C)CCC1=O (centres undefined)	SKKanGAS inh 51.2
O=C(/C=C/c1ccccc1)CCN1CCOCC1	PfHsp90 set2 107 (no result: TIM10 inh, tim23-1 inh, tim10-1 inh, SKKanGAS inh)
CCN(CC)c1ccc(S(=O)(=O)N2CCOCC2)cc1NC(=O)CNCc1cccc(Cl)c1	none (no result: TIM10 inh, tim23-1 inh, tim10-1 inh, SKKanGAS inh)
CCCCCCC(=O)NNC(=O)c1c(O)c2ccccc2n(CC)c1=O	SKKanGAS inh 112
Clc1ccc(-c2cc3ccccc3nc2N2CCCC2)cc1	SKKanGAS inh 69.2 (no result: PfHsp90 set2)
O=C1C=C(C2OC(CO)C(O)C2O)C(=O)N1 (centres undefined)	none (no result: TIM10 inh, tim23-1 inh, tim10-1 inh, SKKanGAS inh)
O=C(NNC(=S)NC(=O)c1cccnc1)c1ccc(Cl)cc1	SKKanGAS inh 52
O=C(CC1C=CCC1)Nc1ccccc1 (centres undefined)	none (no result: TIM10 inh, tim23-1 inh, tim10-1 inh, SKKanGAS inh)
COc1ccccc1N=c1oc2cc(O)ccc2cc1C(=O)NCC1CCCO1 (centres undefined)	none (no result: PfHsp90 set2)
Cc1ccc(Cl)cc1N1CCN(Cc2nc3c(c(=O)[nH]c(=O)n3C)n2Cc2ccccc2F)CC1	SKKanGAS inh 79.3
COc1cc(/C=C/C(=O)OCC(=O)NCCN2C(=O)CSC2=O)ccc1OCC#N	none (no result: SKKanGAS inh)
O=C(O)c1ccccc1N/N=C/c1cc(Br)cc(Br)c1O	SKKanGAS inh 58
NC1=NN(c2c(Cl)cc(Cl)cc2Cl)C(=O)C1	none (no result: TIM10 inh, tim23-1 inh, tim10-1 inh, SKKanGAS inh)
Cc1ccccc1-n1c(SCC(=O)NC(N)=O)nc2sc(-c3ccccc3)cc2c1=O	SKKanGAS inh 85.9
CCOC(=O)CN1CCC(c2cc(-c3ccc(Cl)cc3)n[nH]2)CC1	none
